# Results as given in the supplement of paper PMC10338343.
# ± gives the standard deviation. Whole data set: some 8,200 sequences, median “pre-steady-state target cleavage rate” near 0.024, cut for the highest 2% near 1.3. Only a selection was taken, and the highest values are over-represented in it overall.
# Tested on: MIWI (PIWIL1) piRISC loaded with L1MC piRNA (30 nt)
# Test: pre-steady-state target cleavage rate (min^-1); MIWI and MILI are mouse PIWI proteins and EfPiwi is from a freshwater sponge; tags in brackets are library labels; higher = faster piRNA-guided slicing of the target
# Conditions: guide: L1MC piRNA 5'p-UAACUAAAUACUAUGCAAGCUGUAGGUCCU
# Method: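 Cleave-'n-Seq: a library of target RNAs (target site embedded in constant flanks, ACAGCATTCCGCGTTAGTGATATCCG... 5' flank; DNA-blocked outside the site) at 0.1 nM was incubated with 1 nM active mouse MILI or MIWI piRISC (synthetic 5'-monophosphorylated piRNA guide) with or without 500 nM mouse GTSF1 at 33 °C for 1 min to 16 h. Uncleaved targets were sequenced and normalised to non-target controls, and the pooled three trials were fitted to a burst-and-steady-state model to give the pre-steady-state cleavage rate (min^-1; k3 is constrained to at most 1e-4). Sequence is the target site only; target names encode pairing extent (gX:gY) and contiguous / 1-mismatch / 2-mismatch / bulge geometry. Fits with R² ≤ 0 are excluded.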
# [1] = auxiliary factor: 500 nM mouse GTSF1
# [2] = auxiliary factor: none (no GTSF1)
Sequence,pre-steady-state target cleavage rate [1],pre-steady-state target cleavage rate [2]
AGGACCUACGAGCUUGCAUAGUAUUUAGUUA,0.726 ± 0.086,0.0555 ± 0.014
UCGACCUUACAGCUUGCAUAGUAUUUAGUUA,1.47 ± 0.057,0.091 ± 0.02
UCGUCCUACAGCUUGGAUAGUAUUUAGUUA,1.56 ± 0.048,0.0586 ± 0.0084
UCGUCCUACAGCUUGCAUAGUAUUUAGAAA,0.469 ± 0.042,0.00751 ± 0.0029
AGGAACCUACAGCUUGCAUAGUAUUUAGUUA,1.23 ± 0.059,0.0809 ± 0.014
UCCUGCUACAGCUUGGUAAGUAUUUAGUUA,0.0624 ± 0.011,–
UCGACCUACAGCCUGCAUAGUAUUUAGUUA,1.41 ± 0.038,0.0857 ± 0.015
AGGACCUACAGGAAGCAUAGUAUUUUCAAA,0.132 ± 0.024,–
UCGGCCUACAGCUUGCAUAGUAUUUAGUUA,1.21 ± 0.05,0.0767 ± 0.015
UGGAGCUACAGCUUGCUUAGUAUUUAGUUA,1.33 ± 0.062,0.0391 ± 0.0074
UCCACCUACAGCUUCGAUAGUAUUUAGAAA,0.0807 ± 0.021,–
AGGACCUACAGGAAGCAUAGUAUUUACAAA,0.32 ± 0.064,–
UCCACCUACAGCUUCCAUAGUAUUUACAAA,0.0165 ± 0.008,–
UCCUCCUACAGCUUGGAUAGUAUUUAGUAA,0.707 ± 0.045,0.0186 ± 0.0033
UCCUGCUACAGCUUGCAUAGAAUUUACAAA,0.309 ± 0.065,–
UCCACGUACAGCUUGCAUAGAAUUUAGUUA,0.412 ± 0.022,0.0297 ± 0.0084
UCCUGCUACAGCUUGCAUAGAUUUUAGAAA,0.00439 ± 0.0033,–
UGGACCUACCAGCUUGCAUAGUAUUUAGUUA,1.25 ± 0.1,0.0599 ± 0.013
AGGACGUACAGCUUGCAAAGUAUUUAGUUA,1.11 ± 0.057,0.0396 ± 0.0083
UCCUGGAUGUCGAACCAUAGAUUUAGUUA,< 0.0001,–
UCCUCCUUCAGCUAGCAUAGUAUUUAGUUA,0.78 ± 0.032,0.0147 ± 0.0034

Sequence,pre-steady-state target cleavage rate [1],pre-steady-state target cleavage rate [2]
AGGACCUACUGCUUGCAUAGUAUUUAGUAA,0.861 ± 0.077,0.0651 ± 0.012
UCCUCCUACAGCUGUGCAUAGUAUUUAGUUA,1.18 ± 0.064,0.0204 ± 0.0047
UCGACAUACAGCUUGCAUAGUAUUUAGUUA,1.38 ± 0.043,0.071 ± 0.012
UCCUGGUUACAGCUUGCAUAGUAUUUAGUUA,1.01 ± 0.048,0.0561 ± 0.011
AGGACCUACAGCUUGGAUAGUAUUUACUUA,0.478 ± 0.054,0.0287 ± 0.0043
UCCUCGUUCAGCUUGCAUAGUAUUUAGUUA,1.4 ± 0.041,0.0653 ± 0.014
UCCUCCAUCAGCUUGCAUAGUAUUUAGUUA,0.739 ± 0.027,0.0679 ± 0.013
UGGACCAUGAGCUUGCAUAGUAUUUACAAA,0.159 ± 0.021,0.00423 ± 0.0026
AGGUCCUACAGCUUGCAUAGUAUUUAGAAA,0.285 ± 0.045,0.0132 ± 0.0048
UCCACCUACAGCUUGCUUAGUAUUUAGUUA,1.16 ± 0.05,0.0305 ± 0.0053
UCCUGGAUGAGAUUGCAUAGUAUUUAGUUA,0.117 ± 0.011,0.00369 ± 0.0027
UCCUGGAUCAGCUUGCAUUGUUUUUAGUUA,0.0337 ± 0.0067,0.00759 ± 0.0022
AGGACCUACUGCUUGCAUUGUAUUUAGUUA,0.892 ± 0.03,0.0384 ± 0.008
UGGACCAACAGCUUGCAUAGUAUUUAGAUA,0.428 ± 0.022,0.0582 ± 0.014
UCCUGCUACACGAUGCAUAGUAUUUAGUAA,0.396 ± 0.032,–
UCGACCUACAGCUUGCAUGGUAUUUAGUUA,1.73 ± 0.084,0.0512 ± 0.011
UGGACCUACAGCUUGGAUAGUAUUUAGUUA,1.65 ± 0.068,0.0735 ± 0.013
UGGACCUACAGCAUGCAUAGUAUUUAGAAA,0.5 ± 0.061,0.00651 ± 0.0026
UCCAGCUACAGCUUGCAUAGUAUUUAGUUA,0.682 ± 0.042,0.0438 ± 0.0056
AGCAGCUACAGCUUGCAUAGUAUUUAGUUA,1.37 ± 0.067,0.079 ± 0.016
UCCUGGAUGUCGAUGCAUAGUAUUUAGUUA [g2:g17:cont:t1A],0.0169 ± 0.005,–

Sequence,pre-steady-state target cleavage rate [1],pre-steady-state target cleavage rate [2]
UGGACCUAUAGCUUGCAUAGUAUUUAGUUA,1.23 ± 0.054,0.0564 ± 0.011
AGGACCUACAGCUUCGCAUAGUAUUUAGUUA,1.27 ± 0.071,0.0296 ± 0.0087
AGGAGCUAGAGCUUGCAUAGUAUUUAGUUA,0.922 ± 0.049,0.0536 ± 0.0099
UCCUGGUACAGCUUGCAAUGUAUUUAGAAA,0.0194 ± 0.0063,–
AGGACCUACAGUUUGCAUAGUAUUUAGUUA,1.25 ± 0.073,0.0653 ± 0.0093
UCCUGGUCACAGCUUGCAUAGUAUUUAGUUA,0.818 ± 0.034,0.0939 ± 0.022
UGGACCUACAGCUAGGAUAGUAUUUAGUUA,1.39 ± 0.068,0.00938 ± 0.0019
UCGACCUAGAGCUUGCAUAGUAUUUAGAAA,0.441 ± 0.048,0.00689 ± 0.0021
AGGACCUACACCUUGGAUAGUAUUUAGUUA,0.817 ± 0.061,0.0497 ± 0.0086
UCCUGGUACAGCUUGACAUAGUAUUUAGUUA,0.271 ± 0.027,–
UCCUGGAACAGCUUGCAUAGUUUAUAGUUA,0.0662 ± 0.011,0.0101 ± 0.003
UGGACGAUCAGCUUGCAUAGUAUUUAGUUA,1.47 ± 0.071,0.0852 ± 0.016
AGGACCUACAGCAUCCAUAGUAUUUAGUUA,0.319 ± 0.053,–
UGCACCUACAGCUUGCAUUGUAUUUAGUUA,0.808 ± 0.057,0.0286 ± 0.0068
UCCACCUACAGCAUGCAUAGUAUUUAGAUA,0.423 ± 0.045,0.00605 ± 0.0027
UCCUGGAUCAGCUUUGCAUAGUAUUUAGUUA,1.05 ± 0.053,0.0153 ± 0.004
AGGACCUACAGCUUCAUAGUAUUUAGUUA,1.11 ± 0.053,0.0309 ± 0.0073
UCCUGCAACAGCUUGCUUAGUAUUUAGUUA,1.4 ± 0.097,0.0478 ± 0.013
UCGAGCAACAGCUUGCAUAGUAUUUAGUUA,1.29 ± 0.044,0.076 ± 0.013
UCCUGGUACUGCAUGCAUAGUAUUUAGUUA,0.556 ± 0.045,0.00786 ± 0.0024
